High-throughput results as filed in PubChem BioAssay.
PostGolgi ctrl = growth of the yeast control strain, post-Golgi counter-screen; inhibition, % at 10 µM; 5% of 98,000 active; efflux-deficient yeast background strain, growth absorbance A615, 16 h
PostGolgi yeast = growth inhibition of a yeast mutant, post-Golgi transport screen; post-Golgi transport phenotypic cell assay; inhibition, % at 10 µM; 0.9% of 98,000 active; AID 739;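 note: yeast cells grown in 1536-well plates; yeast grown about 18 h at 30C before absorbance read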
CYP2C9 inh = blocks human cytochrome P450 2C9; P11712; CYP2C9 Supersomes, luciferin-H conversion, luminescence; inhibition, % at 5 µM; 20% of 96,000 active; AID 777;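 active = blocking of liver enzyme CYP2C9 beyond about 50% at 5 µM, limit read from the data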
CYP2C19 inh = human CYP2C19 inhibition. P33261. CYP2C19 Supersomes, luciferin-H EGE luminescence, 30 min. inhibition, % at 5 µM. 21% of 96,000 active. AID 778;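 active = CYP2C19 inhibition above a set limit at 5 µM in the primary screen, cut at about 50% in these data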;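 note: plate controls were negative control wells for no effect and 2.5 mM tranylcypromine positive control for full effect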
Target sequence (P33261 whole entry, looked up): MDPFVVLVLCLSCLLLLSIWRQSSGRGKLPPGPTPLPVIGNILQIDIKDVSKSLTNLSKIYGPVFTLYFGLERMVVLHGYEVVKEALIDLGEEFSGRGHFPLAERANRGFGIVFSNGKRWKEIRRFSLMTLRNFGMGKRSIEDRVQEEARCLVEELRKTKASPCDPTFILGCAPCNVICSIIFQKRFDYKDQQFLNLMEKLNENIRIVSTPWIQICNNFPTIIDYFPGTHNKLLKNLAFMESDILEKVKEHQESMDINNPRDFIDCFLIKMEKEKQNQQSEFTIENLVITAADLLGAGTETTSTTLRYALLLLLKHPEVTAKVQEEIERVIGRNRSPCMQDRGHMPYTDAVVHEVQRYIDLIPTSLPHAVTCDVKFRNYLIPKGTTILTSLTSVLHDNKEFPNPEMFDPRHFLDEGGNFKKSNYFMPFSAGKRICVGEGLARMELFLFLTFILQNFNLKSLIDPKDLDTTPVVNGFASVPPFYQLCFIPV
CYP2C19 act = activators of human cytochrome P450 2C19; activation factor at 5 µM; recombinant CYP2C19, luciferin-H EGE luminescence; active compounds read high; 0 = fully inhibited enzyme, 1 = untreated enzyme; AID 1025; P33261; 96,000 tested, under 10 active;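 active = activation factor of at least 2 at 5 µM in the primary screen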;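 note: 0 = wells with 2.5 mM tranylcypromine and 1 = vehicle-only wells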
CYP2C9 activ = activators of human CYP2C9 | recombinant CYP2C9, luciferin-H conversion, luminescence; active compounds read high; factor 1 = untreated enzyme, 0 = blocked | AID 1024 | P11712 | 1.4% of 96,000 active | activation factor at 5 µM;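 active = activation factor of 2 or more for CYP2C9 at a 5 µM dose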;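 note: 0 = sulfaphenazole-blocked wells and 1 = vehicle-only wells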
* marks the source's active call; other numbers are inactive results; · = no result given. Only some compounds are listed: those with a hit (about 32% of all), similar ones and a draw of the others. Cut-off read from the data, not from the text of the source, unless noted: active = inhibition above about 30%; inactive = the rest.

SMILES | PostGolgi ctrl | PostGolgi yeast | CYP2C9 inh | CYP2C19 inh | CYP2C19 act | CYP2C9 activ
O=C(NCc1ccc2c(c1)OCO2)c1cccc2c1C(=O)N(C1CCCCC1)C2 | 14 | 4 | -5 | -13 | 1.1 | 1.1
O=C(CN1CCOCC1)Nc1ccccc1Cl | 12 | 7 | 1 | 19 | 0.8 | 1
Cc1ccc2nc(C3CCN(CC(=O)N4CCCCCC4)CC3)[nH]c2c1 | -4 | 2 | 10 | 4 | 1 | 0.9
O=C(CSc1nnc(-c2c[nH]c3ccccc23)o1)N(Cc1ccccc1)c1ccc(F)cc1 | 53* | -5 | · | · | · | ·
COc1ccc(CNC(=O)c2cccc3c2C(=O)N(Cc2cccnc2)C3)cc1 | 5 | 6 | 76* | 55* | 0.5 | 0.2
O=C1C(=O)N(Cc2cccnc2)C(c2ccccn2)/C1=C(/O)c1ccccc1 (stereo unspecified) | 0 | -2 | 76* | 5 | 1 | 0.2
O=C(CC1SC(=NC2CCCCC2)NC1=O)Nc1ccccc1 (stereo unspecified) | -12 | 19 | · | · | · | ·
COc1ccc(S(=O)(=O)N(CC(=O)NCc2ccco2)c2ccccc2)cc1 | 1 | -4 | 42 | 56* | 0.4 | 0.6
c1ccc(N2CCN(c3ncnc4scc(-c5cccs5)c34)CC2)cc1 | 47* | -2 | 97* | 96* | 0 | 0
O=Cc1ccc(N2CCCCCC2)cc1 | 5 | 1 | 30 | 89* | 0.1 | 0.7
CCOC(=O)c1cnc2ccc(OC)cc2c1Nc1ccc2c(c1)OCCO2 | 15 | 9 | 96* | 46 | 0.5 | 0
N#Cc1nc(-c2ccco2)oc1N1CCCC1 | 4 | -9 | -24 | 15 | 0.9 | 1.2
CCc1ccc2c(c1)cc(CN(C(=S)Nc1ccccc1C)C1CC1)c1nnnn12 | -5 | 16 | 45 | -2 | 1 | 0.5
N#Cc1ccccc1Sc1ccccc1C(=O)OCc1nnc(-c2ccccc2)o1 | 11 | 1 | 58* | 69* | 0.3 | 0.4
COc1cccc(N2CC(O)Cn3c2nc2c3c(=O)n(CCCc3ccccc3)c(=O)n2C)c1 (stereo unspecified) | -4 | 16 | 25 | 14 | 0.9 | 0.7
COc1ccc(C(O)P(=O)(O)CCc2ccccc2)cc1 (stereo unspecified) | -2 | 9 | -22 | -19 | 1.2 | 1.2
O=C(CCSc1nc2cc(Cl)ccc2o1)N1CCOCC1 | 0 | -6 | -17 | 35 | 0.7 | 1.2
CCc1ccc(C(=O)COC(=O)c2ccc(-c3nnc(-c4ccccc4)o3)cc2)cc1 | 10 | -1 | -8 | 64* | 0.4 | 1.1
CCc1ccc2[nH]c(=O)c(C(c3nnnn3CCOC)N3CCN(c4ccc(F)cc4)CC3)cc2c1 (stereo unspecified) | 5 | -1 | 69* | 96* | 0 | 0.3
COc1ccc(C(=O)Cn2nnc(-c3ccccc3F)n2)cc1 | 17 | -2 | -41 | 55* | 0.5 | 1.4
COc1ccc2c(c1)nc(N)n2Cc1ccccc1 | -1 | -2 | 10 | 85* | 0.1 | 0.9
COC(=O)c1sccc1NS(=O)(=O)c1ccc(OC)cc1 | 18 | 3 | 0 | 37 | 0.6 | 1
C=CCc1cccc2cc(C(=O)NC3=C(C#N)CCC3)c(=O)oc12 | 14 | 3 | -18 | 13 | 0.9 | 1.2
CCn1c(SCC(=O)N2CCN(c3ccc(Cl)cc3)CC2)nc2ccccc2c1=O | 55* | -10 | 47 | 24 | 0.8 | 0.5
Cc1ccc(NC(=O)CCSc2nnnn2-c2ccc3c(c2)OCO3)cc1C | 16 | -1 | 49 | 74* | 0.3 | 0.5
SMILES | PostGolgi ctrl | PostGolgi yeast | CYP2C9 inh | CYP2C19 inh | CYP2C19 act | CYP2C9 activ
Cc1cccc(OCCCC(=O)NCc2ccco2)c1 | -2 | -1 | -1 | 45 | 0.6 | 1
CC1CN(CC(=O)Nc2cccc(C(=O)Nc3cccc(C(F)(F)F)c3)c2)CC(C)O1 (stereo unspecified) | 3 | 3 | 77* | 54* | 0.5 | 0.2
CCCCOc1ccc(S(=O)(=O)N2CCCCCC2)cc1 | 18 | 8 | 94* | 93* | 0.1 | 0.1
O=C(NOC(=O)c1ccccc1Cl)c1cccs1 | -1 | 1 | 51* | -10 | 1.1 | 0.5
COc1c(Br)cc(Br)cc1C(=O)O | 10 | -2 | 6 | -17 | 1.2 | 0.9
O=c1[nH]c2ccc(S(=O)(=O)N3CCN(c4ccccc4F)CC3)cc2s1 | 31* | -5 | 3 | 38 | 0.6 | 1
CC(C)Oc1ccc(/C(O)=C2/C(=O)C(=O)N(CCN(C)C)C2c2ccco2)cc1 (stereo unspecified) | 2 | 41* | -22 | -7 | 1.1 | 1.2
COc1ccccc1CN(Cc1nc2ccccc2c(=O)[nH]1)C(=O)Nc1ccccc1C | 5 | 3 | 73* | 89* | 0.1 | 0.3
Cc1cc2c(c(Sc3ccccc3)n1)C(=O)OC2 | -1 | 0 | 27 | 50* | 0.5 | 0.7
Cc1cc(C)nc(NC(=O)/C=C/c2cccs2)c1 | 8 | -1 | -34 | 8 | 0.9 | 1.3
CCOC(=O)c1nnc(-c2ccc(C)cc2)nc1Sc1ccccc1Cl | 14 | 0 | 10 | 44 | 0.6 | 0.9
CCOc1ccc(NC(=O)N(CCCN2CCOCC2)Cc2cccnc2)cc1 | 0 | -4 | 54* | 78* | 0.2 | 0.5
Cn1nc(C(=O)NCc2ccc(F)cc2)c2ccccc2c1=O | 0 | -5 | · | · | · | ·
Cc1ccc(-c2cc(C(=O)NCC3CCCO3)no2)cc1 (stereo unspecified) | 16 | 2 | -12 | 44 | 0.6 | 1.1
CSCCC(C(=O)OCC(=O)c1ccc(C)c(C)c1)N1C(=O)c2cc(Cl)c(Cl)cc2C1=O (stereo unspecified) | -5 | -4 | 44 | 4 | 1 | 0.6
CC(=O)CSc1ncnc2c1oc1ccccc12 | 9 | 3 | 7 | 26 | 0.7 | 0.9
Cc1noc(N)c1C(=O)Nc1ccc(C(C)(C)C)cc1 | 10 | -2 | 10 | 18 | 0.8 | 0.9
Cc1[nH]c2ccccc2c1SCC(=O)N1CCCc2ccccc21 | 26 | 6 | 9 | 76* | 0.2 | 0.9
Cc1ccc2nc(-c3ccc(NC(=O)C4CCCO4)cc3)[nH]c2c1 (stereo unspecified) | 11 | -6 | 54* | 62* | 0.4 | 0.5
Cc1ccc(S(=O)(=O)c2ccc(C)cc2)cc1 | 12 | 1 | -54 | 29 | 0.7 | 1.5
Cc1cccc(-c2nc(CS(=O)CC(=O)N3CCc4ccccc4C3)c(C)o2)c1 (stereo unspecified) | 3 | 0 | 42 | 7 | 0.9 | 0.6
O=C(O)c1cc(O)ccc1-c1ccc(O)cc1 | -2 | -4 | -19 | 11 | 0.9 | 1.2
